Records with an inconclusive call do not appear. Active and inactive are the calls of the source. Unless noted, calls come from the whole dose curve; as a rule, active = well fitted curve in the direction sought with a large enough effect; inconclusive = small, poorly fitted or top-dose-only effect, or another doubt; inactive = no such curve, though single readings can be large; an effect the other way counts as inactive or inconclusive.
Assays:
[1] = biological target: Luciferin 4-monooxygenase (Photinus pyralis) (UniProt P08659); test: Firefly luciferase counterscreen qHTS: Assay Interference Panel against the NCATS CANVASS Library (AID 1347363)
Outline: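 Purified P. pyralis luciferase was added to compounds (11-point series) preincubated 15 min at room temperature with substrate containing 0.013 mM D-luciferin and 0.013 mM ATP; luminescence was read after 5 min.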

[2] = KB-8-5-11 Cancer Cell Toxicity qHTS against the NCATS CANVASS Library (AID 1347364)
Outline: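 Terse: KB-8-5-11, 500 cells/well, 72 hr, 37C/5% CO2, 11-pt titration, CellTiter-Glo readout; confirmatory runs ± 1uM tariquidar in medium.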

[3] = KB-3-1 Cancer Cell Toxicity qHTS against the NCATS CANVASS Library (AID 1347366)
Outline: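 KB-3-1 cells (500 cells/well) in DMEM + 10% FBS were treated with compounds for 72 hr at 37C, 5% CO2. Viability was read as CellTiter-Glo luminescence after 10 minutes at room temperature.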

[4] = qHTS for ATAD5 Agonist screened against the NCATS CANVASS Library (AID 1347367)
Outline: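 HEK293T cells stably carrying an ATAD5-controlled luciferase reporter (2000 cells/well) attached for 5 hr, then received compounds in an 11-point series for 16hr at 37C. Luminescence was read after a 30 min room-temperature reagent step.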

[5] = G06 Cancer Cell Toxicity qHTS against the NCATS CANVASS Library (AID 1347368)
Outline: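 Cells were plated at 500 per well, then compounds were added over an 11-point range. After 72 hr at 37C, CellTiterGlo was added and luminescence measured as ATP content.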

[6] = MCF7 Cancer Cell Toxicity qHTS against the NCATS CANVASS Library (AID 1347369)
Outline: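 MCF7, 500 cells/well; cpds 11-pt qHTS; 72 hr, 37C/5% CO2; CellTiterGlo ATP luminescence.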

[7] = biological target: Nuclear receptor subfamily 1 group I member 3 (Homo sapiens) (UniProt Q14994); test: qHTS for Constitutive Androstane Receptor (CAR) Antagonist screened against the NCATS CANVASS Library (AID 1347372)
Outline: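 Cells were seeded and left 4hr to attach, then received compound at 11 concentrations and 50 nM CITCO. Following 24hr incubation, fluorescence viability and luciferase luminescence were read sequentially.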

[8] = biological target: Nuclear receptor subfamily 1 group I member 3 (Homo sapiens) (UniProt Q14994); test: qHTS for Constitutive Androstane Receptor (CAR) Agonist screened against the NCATS CANVASS Library (AID 1347373)
Outline: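 Cells were plated and allowed to attach for 4hr, then dosed with compound in an 11-point series alongside 1.5uM PK11195. After 24hr at 37C, viability was measured fluorometrically and CAR-driven CYP2B6 reporter luminescence was recorded.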

[9] = qHTS for Hypoxia signaling pathway (HIF-1) antagonists against the NCATS CANVASS Library (AID 1347374)
Outline: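 Antagonism scored as loss of CoCl2-driven (60 uM stock added) HRE beta-lactamase signal, read by CCF4 FRET at 460/530 nm. Compounds were tested in an 11-point series on ME-180 reporter cells for 17 hrs at 37C, with parallel CellTiter-Glo cytotoxicity.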

[10] = qHTS for Hypoxia signaling pathway (HIF-1) agonists against the NCATS CANVASS Library (AID 1347375)
Outline: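 Cells plated and rested 5 h, compounds pinned in DMSO across 11 concentrations, incubated 17 h at 37C, loaded with CCF4-AM for 2 h, fluorescence read at 460 and 530 nm, then CellTiter-Glo luminescence measured for viability and normalization.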

[11] = 10-beta competent E. coli microbial cell viability qHTS against the NCATS CANVASS Library (AID 1347376)
Outline: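 Bacterial suspension diluted to 0.2 OD was dosed with compounds, 11-point series, then held overnight at 37C. BacTiter-Glo reagent was added, and after 20 min at room temperature ATP-dependent luminescence was measured.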

[12] = DH5-alpha competent E. coli microbial cell viability qHTS against the NCATS CANVASS Library (AID 1347377); settings: outcome: at 46.1 µM (top of the series)
Outline: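 Bacteria were dispensed at 0.2 OD, then compounds were pin-transferred. Plates were incubated overnight at 37C, after which BacTiter-Glo was added and luminescence measured 20 min later.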

[13] = qHTS for Inflammasome Signaling Inhibitors: IL-1-beta AlphaLISA screen against the NCATS CANVASS Library (AID 1347379)
Outline: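 Secreted IL-1B from human THP-1 cells quantified by AlphaLISA 16 hr after compound addition (final up to 57.5 uM). A 1 hr compound pretreatment preceded inflammasome activation with 250 ng/mL LPS plus 1.25 mM ATP (final).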

[14] = Inflammasome Signaling qHTS Counterscreen: IL-1-beta AlphaLISA counterscreen against the NCATS CANVASS Library (AID 1347381)
Outline: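 Purified IL-1-beta (4 pg/well) + compound, 11-pt conc. series; acceptor beads 6 ug/mL + biotin-Ab 0.6 nM final, 1 h RT; SA-donor 24 ug/ml final, 30 min dark RT; read ex 680/em 615.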

[15] = qHTS for Activators of p53 Stress Response Pathway screened against the NCATS CANVASS Library (AID 1347388)
Outline: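 p53RE-bla HCT-116 cells (4000/well) were plated 5 h at 37C, exposed to compounds for 16 h at 37C over an 11-point concentration series, then loaded with CCF4 for 2 h at room temperature; 460/530 nm emission ratio read.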

[16] = Secretion counterscreen for inhibitors of the SERCaMP assay screened against the NCATS CANVASS Library (AID 1347390)
Outline: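 SH-SY5Y cells expressing constitutively secreted GLuc, 1000 cells/well, attached 4 h at 37C, then exposed to compounds (0.001 - 77 uM, 11-pnt series) for 20 h. Coelenterazine added; luminescence read to flag secretory-pathway interferers.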

[17] = qHTS for activators of dead-cell proteases activity screened against the NCATS CANVASS Library (AID 1347392)
Outline: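 Cytotoxicity in HepG2 cells was assessed by released protease cleaving AAF-aminoluciferin, with luminescence as signal. Exposure lasted 5 h at 37C across an 11-point series.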

[18] = qHTS for inhibitors of Wild type Zika virus screened against the NCATS CANVASS Library (AID 1347396)
Outline: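 Luminescent CellTiter Glo read-out of virus-induced cytotoxicity, 72 h post-infection, in Vero 766 cells. Compounds were tested at 11 concentrations; uninfected, vehicle-treated wells defined 100% inhibition.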

[19] = Redox Reaction Profiling qHTS: Assay Interference Panel against the NCATS CANVASS Library (AID 1347401)
Outline: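 Quantitative HTS over an 11-point series was run in HEPES pH 7.3 with 50 mM NaCl, 200 uM DTT and 5 uM resazurin. Initial and 15-min resorufin fluorescence readings were taken.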

[20] = qHTS for inhibitors of Rabies Virus screened against the NCATS CANVASS Library (AID 1347402; calls by dose curve)
[21] = Primary qHTS for small molecule stabilizers of the endoplasmic reticulum resident proteome: Secreted ER Calcium Modulated Protein (SERCaMP) assay (AID 1508630)
Outline: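 The SH-SY5Y reporter protocol was run at 3 concentrations up to 38.3 uM (primary) or 11 concentrations (follow-up): 16 h compound, 100 nM thapsigargin for 4 h, then extracellular luciferase luminescence.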

[22] = Primary qHTS for inhibitors of nuclear receptor binding SET domain protein 2 (NSD2) in an isogenic RCH-ACV NSD2 p.E1099K mutant (9B) (AID 1645876)
[23] = Primary qHTS for inhibitors of nuclear receptor binding SET domain protein 2 (NSD2) in an RCH-ACV wild type WT cells (2C) (AID 1645877)

Measured: Potency

Nuclear receptor subfamily 1 group I member 3 (Homo sapiens), sequence (Q14994 whole entry, looked up): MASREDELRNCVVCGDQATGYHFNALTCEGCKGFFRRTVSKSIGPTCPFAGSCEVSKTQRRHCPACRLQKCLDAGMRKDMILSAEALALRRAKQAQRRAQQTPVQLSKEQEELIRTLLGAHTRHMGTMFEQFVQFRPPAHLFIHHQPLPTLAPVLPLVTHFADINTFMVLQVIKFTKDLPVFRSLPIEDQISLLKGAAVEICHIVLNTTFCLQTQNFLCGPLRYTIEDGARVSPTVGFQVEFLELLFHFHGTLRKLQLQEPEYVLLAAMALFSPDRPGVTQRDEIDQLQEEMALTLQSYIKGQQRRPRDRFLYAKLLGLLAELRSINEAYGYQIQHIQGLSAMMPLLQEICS
Luciferin 4-monooxygenase (Photinus pyralis), sequence (P08659 whole entry, looked up): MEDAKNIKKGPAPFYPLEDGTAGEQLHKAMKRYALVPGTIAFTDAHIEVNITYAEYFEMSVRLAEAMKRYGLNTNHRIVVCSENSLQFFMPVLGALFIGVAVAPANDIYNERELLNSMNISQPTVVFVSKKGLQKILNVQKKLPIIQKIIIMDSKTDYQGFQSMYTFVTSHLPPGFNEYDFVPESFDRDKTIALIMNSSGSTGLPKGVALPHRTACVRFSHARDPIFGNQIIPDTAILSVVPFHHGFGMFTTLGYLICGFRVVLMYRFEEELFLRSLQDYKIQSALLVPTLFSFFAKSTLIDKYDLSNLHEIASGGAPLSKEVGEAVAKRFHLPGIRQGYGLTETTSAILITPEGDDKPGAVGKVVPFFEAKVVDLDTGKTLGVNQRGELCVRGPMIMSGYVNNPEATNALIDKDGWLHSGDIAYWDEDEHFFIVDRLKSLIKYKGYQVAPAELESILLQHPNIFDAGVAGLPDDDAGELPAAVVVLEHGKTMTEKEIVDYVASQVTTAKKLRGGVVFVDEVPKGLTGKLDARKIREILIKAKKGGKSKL

COc1ccc2c(c1)[nH]c1c(C)nccc12
active: [2] 38.2 µM | [3] 42.9 µM | [5] 24.1 µM | [6] 34 µM | [9] 17.2 µM | [13] 31.4 µM | [15] 21.5 µM | [16] 62.7 µM | [22] 16.4 µM | [23] 8.2 µM
inactive: all other assays above

Source: PubChem BioAssay (NCATS)
